Measurements reported in PubChem BioAssay (NCATS).
Records with an inconclusive call do not appear. The source made the active and inactive calls. Unless noted, calls follow the shape of the dose curve; as a rule, active = well fitted curve in the direction sought with a large enough effect; inconclusive = small, poorly fitted or top-dose-only effect, or another doubt; inactive = no such curve, though single readings can be large; an effect the other way counts as inactive or inconclusive.

Tests used:
[1] = AP1 Signaling Pathway (AID 357; active = well fitted curve in either direction with a large enough effect, not every such curve was filed as active;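 also: ME-180 reporter cells stimulated with EGF at its EC50 level; % is scaled to controls: 0 for no effect and ±100 for the full control effect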); conditions: ME-180 AP-1-bla reporter, EGF-induced, beta-lactamase ratio, 5 h; at 7.69 µM (top of the series) unless noted
Summary of the method: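 Beta-lactamase reporter under AP-1 response element, ME-180 background. Stimulus: EC50 EGF. Compound exposure 5 h, 37 °C. Detection: CCF4, 2.5 h RT, 460/530 nm. Values: AC50 from titration.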

[2] = target: Cytochrome P450 1A2 (Homo sapiens) (UniProt P05177); assay: p450-cyp1a2 (AID 410; calls by dose curve;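 also: -100% = full effect of reference inhibitor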)
Summary of the method: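 20nM CYP1A2, 100uM Luciferin-ME (=Km), 100mM KPO4; cpd 10 min RT; +NADPH regen, 60 min RT; stop/detect 20 min; luminescence. Normalized to furafylline 57 uM = full inhibition.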

[3] = NFAT Signaling Pathway (AID 444; active = well fitted curve in either direction with a large enough effect, not every such curve was filed as active;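 also: carbachol stimulus at about its EC50 of 1 µM final; % is scaled to controls: 0 for no effect and ±100 for the full control effect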); conditions: Jurkat NFAT-bla M1, carbachol, beta-lactamase ratio, 5 h; at 7.69 µM (top of the series) unless noted
Summary of the method: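 Jurkat cells with NFAT-driven β-lactamase reporter and co-expressed M1 receptor, stimulated with carbachol (final 1 uM, ~EC50), compound titration, 5 h at 37 °C. CCF4 loaded 1 h at RT; 460/530 nm ratio gave %activity and AC50.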

[4] = Stat Signaling Pathway (AID 446; active = well fitted curve in either direction with a large enough effect, not every such curve was filed as active;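 also: ME-180 cervical cancer cells given 40 pM IL-6 alongside compound; SIE-controlled beta-lactamase reporter measured as 460/530 nm FRET emission ratio; % is scaled to controls: 0 for no effect and ±100 for the full control effect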); conditions: ME-180 (cervical carcinoma) SIE beta-lactamase reporter, IL-6 stimulated, 5 h; at 7.69 µM (top of the series) unless noted
Summary of the method: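 Compound effects on IL-6-induced STAT reporter activity were measured in ME-180 cells. After overnight culture, cells were co-treated with 40 pM IL-6 for 5 hrs before beta-lactamase substrate loading at room temperature.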

[5] = target: Glucocorticoid receptor (Homo sapiens) (UniProt P04150); assay: GR-GFP Redistribution (AID 450;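 active = compounds whose dose series gives a full or clear partial fitted curve of increased nuclear translocation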; also: potency is read from the fitted curve at half-maximal effect); conditions: U2OS GR-GFP nuclear translocation, laser cytometry, 2 h
[6] = target: Glucocorticoid receptor (Homo sapiens) (UniProt P04150); assay: GR-EFC Redistribution (AID 451; calls by dose curve; also: potency is read from the fitted curve at half-maximal effect); conditions: CHO-K1 GR-EFC translocation, beta-gal luminescence, 2 h
Summary of the method: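 CHO-K1 cells expressing nuclear EA and GR-ED fragments of b-gal; compounds titrated up to 46 uM final, 2 h at 37 C. GR nuclear translocation read as complemented b-gal luminescence after 1 h RT detection.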

[7] = target: Mitogen-activated protein kinase 10 (Mus musculus) (UniProt Q61831); assay: JNK3 AlphaScreen Assay (AID 530; active = well fitted curve in either direction with a large enough effect, not every such curve was filed as active;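 also: kinase came from lysate of stimulated human HepG2 cells; signal reports phosphorylation of biotinylated GST-cJun 1-79 at Ser73 with 10 µM ATP; % is scaled to controls: 0 for no effect and ±100 for the full control effect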)
Summary of the method: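 HepG2 lysate (IL-1b/TNFa pre-activated) + biotin-GST-cJun 1-79 + anti-pSer73 cJun; cpd titration, 15 min RT; ATP 10 uM start; Tris pH 7.6, MgCl2, DTT, vanadate; beads in EDTA buffer; AlphaScreen.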

[8] = target: 3',5'-cyclic-AMP phosphodiesterase 4B (Homo sapiens) (UniProt Q07343); assay: qHTS Assay for Inhibitors of PDE-IV (AID 607; active = well fitted activation curve with a large enough effect in the main read-out, with a control signal flat, not every such curve was filed as active; also: % of control where 0% means no effect)
Summary of the method: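 ACTOne HEK293 cells carry a modified cAMP-gated CNG channel and express endogenous PDE4; plated 1000 cells/well, compounds up to 22.9 uM final. Membrane-potential dye fluorescence (ex 535/em 590) was read; parental cells received 10 uM forskolin + 100 uM RO 20-1724.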

[9] = target: Guanine nucleotide-binding protein G(i) subunit alpha-1 (Homo sapiens) (UniProt P63096); assay: qHTS Assay for Inhibitors of RGS12 GoLoco Motif Activity (Green Fluorophore) (AID 879);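 also: 0% = labeled peptide with Gαi1 and full inhibition = labeled peptide alone without protein; negative values mean loss of peptide binding seen as reduced polarization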
Summary of the method: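 A drop in FITC polarization marked displacement of the FITC-tagged RGS12 GoLoco peptide (10 nM) from Gαi1 (50 nM). Compounds were incubated 10 min at room temperature in Tris pH 7.5 buffer containing 150 mM NaCl, 0.1 mM GDP and 0.05% NP40; unlabeled peptide titration served as control.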

[10] = target: Muscarinic acetylcholine receptor M1 (Rattus norvegicus) (UniProt P08482); assay: qHTS Assay for Antagonists of Acetylcholine Muscarinic M1 Receptor: Measurement of IP-One Response (AID 944); also: nearly all actives have a fitted effect of over 75% in size
Summary of the method: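 Read-out: HTRF competition between d2-IP1 and Eu-cryptate anti-IP1 antibody, emission 620 and 665 nm. Stimulus was carbachol, EC80 (200 nM), for 30 min in M1-CHO cells (rat receptor), after 10 min compound pre-treatment.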

[11] = target: Pyruvate kinase (Leishmania mexicana) (UniProt Q27686); assay: qHTS Validation Assay for Inhibitors of Leishmania Mexicana Pyruvate Kinase (AID 945);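 also: 0% = DMSO only neutral control wells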
Summary of the method: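 Luminescent ATP detection (PKLight) after a 1 h room-temperature reaction of 0.2 nM LmPYK E451W mutant with 0.5 mM PEP and 0.1 mM ADP at pH 7.2. Activity is normalized to DMSO-only control wells.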

[12] = target: Pyruvate kinase PKM (Homo sapiens) (UniProt P14618); assay: qHTS Assay for Activators of Human Muscle Pyruvate Kinase (AID 954; active = well fitted curve in the direction sought with a large enough effect, not every such curve was filed as active;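 also: 0% = uninhibited enzyme and -100% = no enzyme or full thiadiazolimine inhibition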)
Summary of the method: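 A coupled luminescent readout tracked ATP made from ADP by purified PKM2. Final conditions included 0.1 nM enzyme, PEP and ADP at 0.5 and 0.1 mM, pH 7.2 imidazole buffer with BSA, and a one-hour room-temperature reaction.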

[13] = target: Alpha-galactosidase A (Homo sapiens) (UniProt P06280); assay: Counterscreen for Glucocerebrosidase Inhibitors: qHTS Assay for Human alpha-Galactosidase at pH 4.5 (AID 992); also: 0% is about no effect
Summary of the method: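 Citrate buffer pH 4.5, Tween-20 0.005%. Enzyme 2 nM, substrate 80 uM, 20 min RT. Stop pH 10. Fluorescence Ex 365/Em 440. AC50 by Hill fit.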

[14] = target: alpha-glucosidase (Oryza sativa, rice) (UniProt Q653V4); assay: Counterscreen for Glucocerebrosidase Inhibitors: qHTS Assay for Rice alpha-Glucosidase at pH 5.0 (AID 997);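 also: 0% = full activity with enzyme and -100% = basal without enzyme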
Summary of the method: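 Endpoint fluorogenic assay at pH 5.0: compounds (0.7 nM to 77 uM) titrated against 4 nM rice enzyme and 400 uM 4-MU-alpha-glucoside for 20 min at room temperature; NaOH/glycine stop, read ex 365/em 440 nm, Hill-fitted AC50.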

[15] = target: Cytochrome P450 2D6 (Homo sapiens) (UniProt P10635); assay: qHTS Assay for Inhibitors and Substrates of Cytochrome P450 2D6 (AID 891);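 also: luciferin methyl ether substrate demethylated by CYP2D6 with NADPH regeneration; % is scaled to controls: 0 for no effect and ±100 for the full control effect; nearly all actives have a fitted effect of over 60% in size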
Summary of the method: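 Luminescent read-out of luciferin formed by 5 nM human CYP2D6 demethylating 30 uM Luciferin-ME EGE (Km level) over 60 min at room temperature after NADPH regeneration addition. Data normalized to full inhibition by 1.43 uM quinidine.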

[16] = qHTS Assay for Identification of Small Molecule Agonists for Thrombopoietin (TPO) Signaling Pathway (AID 917); also: % is scaled to controls: 0 for no effect and ±100 for the full control effect
Summary of the method: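 Human TPO receptor–transfected Ba/F3 cells (murine, IL-3-dependent) in IL-3-deficient medium; compounds plus TPO at EC50, 26 pM final; 24 hrs, 37 C; GpIIb-luciferase luminescence after 10 min RT detection.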

[17] = target: Muscarinic acetylcholine receptor M1 (Rattus norvegicus) (UniProt P08482); assay: qHTS Assay for Antagonists of Acetylcholine Muscarinic M1 Receptor: Kinetic Measurement of Intracellular Calcium Response (AID 943);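 also: Fluo-4 calcium signal as peak divided by basal fluorescence over 4 min; nearly all actives have a fitted effect of over 75% in size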
Summary of the method: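 Read-out: peak over basal Fluo-4 fluorescence, kinetic at 1 Hz for 4 min after EC80 carbachol (100 nM final). Rat M1-CHO cells, dye loaded 1 h at 37C, compound added 10 min before agonist.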

[18] = target: Cytochrome P450 3A4 (Homo sapiens) (UniProt P08684); assay: qHTS Assay for Activators of Cytochrome P450 3A4 (AID 885); also: nearly all actives have a fitted effect of over 65% in size
Summary of the method: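 CYP3A4 activity: Luciferin-PPXE O-dealkylation, 25uM substrate, 200mM KPO4, RT throughout. Read-out is luciferase luminescence; higher values reflect activation.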

[19] = target: Cytochrome P450 2C19 (Homo sapiens) (UniProt P33261); assay: qHTS Assay for Inhibitors and Substrates of Cytochrome P450 2C19 (AID 899); also: % is scaled to controls: 0 for no effect and ±100 for the full control effect; nearly all actives have a fitted effect of over 60% in size
Summary of the method: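 Signal comes from luciferase acting on luciferin released by CYP2C19-mediated hydroxylation of Luciferin-H EGE, 10uM (KM). Assay mix: 5nM enzyme, 50mM KPO4; 60 min at 37C with NADPH regeneration. Data normalized against 57uM ketoconazole.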

Cytochrome P450 3A4 (Homo sapiens), sequence (P08684 whole entry, looked up): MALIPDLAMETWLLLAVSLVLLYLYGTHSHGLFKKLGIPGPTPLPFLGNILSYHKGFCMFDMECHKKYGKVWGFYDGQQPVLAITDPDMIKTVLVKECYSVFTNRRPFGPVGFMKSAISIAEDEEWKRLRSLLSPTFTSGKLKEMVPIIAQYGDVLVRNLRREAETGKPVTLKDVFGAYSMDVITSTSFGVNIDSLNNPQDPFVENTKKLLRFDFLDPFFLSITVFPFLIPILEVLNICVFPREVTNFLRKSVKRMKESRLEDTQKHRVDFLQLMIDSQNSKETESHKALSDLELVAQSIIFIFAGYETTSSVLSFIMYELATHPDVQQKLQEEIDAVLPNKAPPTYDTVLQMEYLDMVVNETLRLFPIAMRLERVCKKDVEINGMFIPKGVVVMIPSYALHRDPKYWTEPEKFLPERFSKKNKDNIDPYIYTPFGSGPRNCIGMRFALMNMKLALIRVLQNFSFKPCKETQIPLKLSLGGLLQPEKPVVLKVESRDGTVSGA
Pyruvate kinase (Leishmania mexicana), sequence (Q27686 2-499 E452W): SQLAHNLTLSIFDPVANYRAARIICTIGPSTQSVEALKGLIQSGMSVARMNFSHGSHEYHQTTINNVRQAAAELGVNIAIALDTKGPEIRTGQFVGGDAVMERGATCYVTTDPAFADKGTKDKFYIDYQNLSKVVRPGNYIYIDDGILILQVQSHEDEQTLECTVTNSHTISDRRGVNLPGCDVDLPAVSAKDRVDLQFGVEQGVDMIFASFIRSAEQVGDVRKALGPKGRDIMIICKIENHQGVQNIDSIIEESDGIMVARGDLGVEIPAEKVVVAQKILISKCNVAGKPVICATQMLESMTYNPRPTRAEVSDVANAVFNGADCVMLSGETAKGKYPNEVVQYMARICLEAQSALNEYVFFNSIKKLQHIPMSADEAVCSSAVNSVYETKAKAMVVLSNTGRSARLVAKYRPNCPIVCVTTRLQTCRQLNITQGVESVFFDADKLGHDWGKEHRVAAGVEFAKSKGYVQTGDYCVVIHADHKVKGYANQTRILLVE
Guanine nucleotide-binding protein G(i) subunit alpha-1 (Homo sapiens), sequence (P63096 whole entry, looked up): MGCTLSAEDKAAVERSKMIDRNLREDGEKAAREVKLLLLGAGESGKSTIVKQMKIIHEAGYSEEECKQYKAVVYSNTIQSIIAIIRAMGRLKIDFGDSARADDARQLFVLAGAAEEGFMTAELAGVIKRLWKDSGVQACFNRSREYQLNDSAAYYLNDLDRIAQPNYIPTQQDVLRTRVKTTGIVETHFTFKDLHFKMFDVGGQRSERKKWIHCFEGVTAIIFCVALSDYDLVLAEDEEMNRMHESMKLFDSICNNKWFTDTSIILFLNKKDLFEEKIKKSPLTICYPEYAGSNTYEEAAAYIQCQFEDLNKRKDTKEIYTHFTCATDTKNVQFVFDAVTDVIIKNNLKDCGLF
3',5'-cyclic-AMP phosphodiesterase 4B (Homo sapiens), sequence (Q07343 whole entry, looked up): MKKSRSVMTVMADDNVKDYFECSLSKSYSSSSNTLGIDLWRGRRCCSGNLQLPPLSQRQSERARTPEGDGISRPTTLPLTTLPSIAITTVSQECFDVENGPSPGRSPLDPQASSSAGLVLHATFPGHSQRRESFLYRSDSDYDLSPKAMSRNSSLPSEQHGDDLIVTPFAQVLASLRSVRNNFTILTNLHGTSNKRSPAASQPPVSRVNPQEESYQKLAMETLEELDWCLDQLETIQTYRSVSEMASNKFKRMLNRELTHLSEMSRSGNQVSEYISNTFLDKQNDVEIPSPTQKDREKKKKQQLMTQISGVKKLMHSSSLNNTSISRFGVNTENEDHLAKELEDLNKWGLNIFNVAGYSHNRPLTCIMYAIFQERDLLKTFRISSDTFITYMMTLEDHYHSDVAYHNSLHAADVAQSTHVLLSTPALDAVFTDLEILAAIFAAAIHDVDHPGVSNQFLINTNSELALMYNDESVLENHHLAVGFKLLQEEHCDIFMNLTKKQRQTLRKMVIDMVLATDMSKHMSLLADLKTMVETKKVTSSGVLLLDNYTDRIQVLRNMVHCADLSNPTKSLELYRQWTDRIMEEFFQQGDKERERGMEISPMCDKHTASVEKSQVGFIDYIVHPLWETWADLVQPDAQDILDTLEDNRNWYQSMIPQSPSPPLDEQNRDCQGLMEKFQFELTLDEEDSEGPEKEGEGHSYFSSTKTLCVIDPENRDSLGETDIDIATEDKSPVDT
Muscarinic acetylcholine receptor M1 (Rattus norvegicus), sequence (P08482 whole entry, looked up): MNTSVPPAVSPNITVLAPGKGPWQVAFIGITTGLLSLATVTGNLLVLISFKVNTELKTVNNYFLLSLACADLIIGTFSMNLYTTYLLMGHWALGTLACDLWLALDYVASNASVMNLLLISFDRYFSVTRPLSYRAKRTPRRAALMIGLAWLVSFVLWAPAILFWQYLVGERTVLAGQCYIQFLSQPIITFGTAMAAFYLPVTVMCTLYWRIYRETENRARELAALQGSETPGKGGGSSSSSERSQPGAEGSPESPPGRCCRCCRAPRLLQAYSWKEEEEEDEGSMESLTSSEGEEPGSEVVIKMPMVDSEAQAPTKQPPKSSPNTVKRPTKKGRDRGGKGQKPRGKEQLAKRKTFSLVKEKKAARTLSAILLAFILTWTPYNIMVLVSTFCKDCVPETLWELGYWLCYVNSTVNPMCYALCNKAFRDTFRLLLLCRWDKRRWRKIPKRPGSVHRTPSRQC
Alpha-galactosidase A (Homo sapiens), sequence (P06280 whole entry, looked up): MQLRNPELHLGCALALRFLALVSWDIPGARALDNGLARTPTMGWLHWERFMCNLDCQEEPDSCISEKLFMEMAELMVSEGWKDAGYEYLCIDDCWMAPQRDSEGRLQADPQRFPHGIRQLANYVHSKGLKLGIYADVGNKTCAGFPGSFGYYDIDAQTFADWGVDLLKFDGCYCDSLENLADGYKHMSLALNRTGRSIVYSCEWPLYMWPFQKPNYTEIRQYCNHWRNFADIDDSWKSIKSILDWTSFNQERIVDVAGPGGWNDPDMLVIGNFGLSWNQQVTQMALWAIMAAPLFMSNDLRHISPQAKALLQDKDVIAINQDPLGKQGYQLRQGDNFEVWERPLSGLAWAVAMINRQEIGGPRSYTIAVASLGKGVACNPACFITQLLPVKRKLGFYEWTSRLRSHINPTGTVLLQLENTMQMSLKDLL
Pyruvate kinase PKM (Homo sapiens), sequence (P14618 whole entry, looked up): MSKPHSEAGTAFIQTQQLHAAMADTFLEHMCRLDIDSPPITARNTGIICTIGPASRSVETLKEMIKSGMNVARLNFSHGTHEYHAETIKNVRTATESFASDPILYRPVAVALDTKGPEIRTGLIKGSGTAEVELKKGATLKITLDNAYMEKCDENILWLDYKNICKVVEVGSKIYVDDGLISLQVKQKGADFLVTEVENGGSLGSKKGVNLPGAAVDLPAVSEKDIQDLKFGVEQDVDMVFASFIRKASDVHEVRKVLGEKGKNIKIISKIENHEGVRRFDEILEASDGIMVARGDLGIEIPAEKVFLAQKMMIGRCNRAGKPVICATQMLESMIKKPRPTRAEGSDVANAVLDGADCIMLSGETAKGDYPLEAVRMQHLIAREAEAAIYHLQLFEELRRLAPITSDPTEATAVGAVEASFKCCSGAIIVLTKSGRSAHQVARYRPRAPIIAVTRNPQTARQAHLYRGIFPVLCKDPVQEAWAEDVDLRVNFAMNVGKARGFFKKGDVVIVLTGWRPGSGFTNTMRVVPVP
Cytochrome P450 1A2 (Homo sapiens), sequence (P05177 whole entry, looked up): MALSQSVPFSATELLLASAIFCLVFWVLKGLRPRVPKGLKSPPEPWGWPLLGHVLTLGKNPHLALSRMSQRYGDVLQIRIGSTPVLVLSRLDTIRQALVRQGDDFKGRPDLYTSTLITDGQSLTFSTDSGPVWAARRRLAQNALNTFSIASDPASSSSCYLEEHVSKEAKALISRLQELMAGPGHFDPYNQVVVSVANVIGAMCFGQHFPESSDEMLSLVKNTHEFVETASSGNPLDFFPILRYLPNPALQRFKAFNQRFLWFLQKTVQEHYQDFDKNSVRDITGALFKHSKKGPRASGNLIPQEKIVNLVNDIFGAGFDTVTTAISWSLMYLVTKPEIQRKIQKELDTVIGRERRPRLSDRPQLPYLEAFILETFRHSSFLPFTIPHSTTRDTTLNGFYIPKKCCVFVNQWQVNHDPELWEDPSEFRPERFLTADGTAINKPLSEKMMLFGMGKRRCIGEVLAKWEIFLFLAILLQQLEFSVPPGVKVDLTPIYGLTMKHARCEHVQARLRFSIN
Glucocorticoid receptor (Homo sapiens), sequence (P04150 whole entry, looked up, the tested form may be a part): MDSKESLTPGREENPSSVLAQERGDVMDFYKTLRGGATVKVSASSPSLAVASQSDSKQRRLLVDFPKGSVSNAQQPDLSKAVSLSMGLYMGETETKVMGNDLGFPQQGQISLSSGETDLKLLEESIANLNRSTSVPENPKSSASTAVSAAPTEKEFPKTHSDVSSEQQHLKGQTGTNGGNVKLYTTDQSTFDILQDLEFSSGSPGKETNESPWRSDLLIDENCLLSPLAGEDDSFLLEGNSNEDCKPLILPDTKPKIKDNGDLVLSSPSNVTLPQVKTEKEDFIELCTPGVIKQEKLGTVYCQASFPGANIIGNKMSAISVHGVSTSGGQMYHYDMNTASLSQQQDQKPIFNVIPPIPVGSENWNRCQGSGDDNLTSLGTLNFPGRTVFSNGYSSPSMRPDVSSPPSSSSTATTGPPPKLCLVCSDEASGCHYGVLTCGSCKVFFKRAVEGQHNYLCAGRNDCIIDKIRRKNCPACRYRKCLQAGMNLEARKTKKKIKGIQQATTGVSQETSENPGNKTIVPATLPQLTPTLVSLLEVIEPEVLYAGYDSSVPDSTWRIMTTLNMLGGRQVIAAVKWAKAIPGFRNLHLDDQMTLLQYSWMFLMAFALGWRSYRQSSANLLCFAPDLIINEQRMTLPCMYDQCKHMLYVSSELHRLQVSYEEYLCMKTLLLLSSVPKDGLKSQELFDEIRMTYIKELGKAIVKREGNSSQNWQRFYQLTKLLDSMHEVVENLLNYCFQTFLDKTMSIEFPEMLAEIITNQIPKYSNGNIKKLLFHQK

N=c1ccn2c(n1)O[C@@H]1[C@@H](O)[C@H](CO)O[C@H]12
inactive: activity change, negative = inhibition [1] -4.43% [at 38 µM] | Potency [2] | activity change, negative = inhibition [3] -5.26% [at 38 µM] | activity, negative = inhibition [4] 0.604% [at 38 µM] | Potency [5] > 46 µM | Potency [6] > 46 µM | Potency [7] | Potency [8] | outcome [9] | Potency [10] | outcome [11] | outcome [12] | outcome [13] | Potency [14]

C#C[C@H](N)CCC(=O)O
inactive: activity change, negative = inhibition [1] 2.59% [at 38 µM] | Potency [2] | activity change, negative = inhibition [3] -4.34% [at 38 µM] | activity, negative = inhibition [4] 1.65% [at 38 µM] | Potency [5] > 46 µM | Potency [6] > 46 µM | Potency [7] | Potency [8] | outcome [9] | Potency [15] | outcome [16] | Potency [17] | outcome [11] | outcome [12] | outcome [13] | Potency [14]

NC(=O)C1=CN([C@@H]2O[C@@H](COP(=O)(O)OP(=O)(O)OC[C@@H]3O[C@H](n4cnc5c(N)ncnc54)[C@@H](OP(=O)(O)O)[C@@H]3O)[C@H](O)[C@@H]2O)C=CC1
inactive: activity change, negative = inhibition [1] 7.61% [at 38 µM] | Potency [2] | activity change, negative = inhibition [3] 0.746% [at 38 µM] | activity, negative = inhibition [4] -8.82% [at 38 µM] | Potency [5] > 46 µM | Potency [6] > 46 µM | Potency [7] | Potency [8] | outcome [9] | outcome [16] | Potency [10] | outcome [11] | outcome [12] | outcome [13] | Potency [14]

Cc1ccccc1N1CCN(S(=O)(=O)C[C@@]23CC[C@H](C[C@H]2NC(=O)[C@@H](N)CCS(C)(=O)=O)C3(C)C)CC1
inactive: activity change, negative = inhibition [1] 28.6% [at 38 µM] | Potency [2] | activity change, negative = inhibition [3] 14% [at 38 µM] | activity, negative = inhibition [4] -9.73% [at 38 µM] | Potency [5] > 46 µM | Potency [6] > 46 µM | Potency [7] | Potency [8] | outcome [9] | Potency [18] | outcome [16] | Potency [17] | Potency [10] | outcome [11] | outcome [12] | outcome [13] | Potency [14]

Oc1ccc([C@@H]2CNCc3sccc32)cc1O
inactive: activity change, negative = inhibition [1] -15.6% [at 38 µM] | Potency [2] | activity change, negative = inhibition [3] 8.54% [at 38 µM] | activity, negative = inhibition [4] 5.59% [at 38 µM] | Potency [5] > 46 µM | Potency [6] > 46 µM | Potency [7] | Potency [8] | outcome [9] | Potency [18] | Potency [10] | outcome [11] | outcome [12] | outcome [13] | Potency [14]

CNC(=O)[C@@H]1O[C@@H](n2cnc3c(NCc4ccc(N)cc4)ncnc32)[C@@H](O)[C@H]1O
inactive: activity change, negative = inhibition [1] -7.83% [at 38 µM] | Potency [2] | activity change, negative = inhibition [3] 4.77% [at 38 µM] | activity, negative = inhibition [4] -2.42% [at 38 µM] | Potency [5] > 46 µM | Potency [6] > 46 µM | Potency [7] | Potency [8] | outcome [9] | Potency [18] | outcome [16] | Potency [17] | Potency [10] | outcome [11] | outcome [12] | outcome [13] | Potency [14]

C[C@H]1CN(S(=O)(=O)c2cccc3cnccc23)CCN1
inactive: activity change, negative = inhibition [1] -12.4% [at 38 µM] | Potency [2] | activity change, negative = inhibition [3] 1.25% [at 38 µM] | activity, negative = inhibition [4] 2.7% [at 38 µM] | Potency [5] > 46 µM | Potency [6] > 46 µM | Potency [7] | Potency [8] | outcome [9] | Potency [18] | outcome [16] | Potency [17] | Potency [10] | outcome [11] | outcome [12] | outcome [13] | Potency [14]

CN[C@]1(C)[C@@H]2CC[C@@H](C2)C1(C)C
inactive: activity change, negative = inhibition [1] -7.63% [at 38 µM] | Potency [2] | activity change, negative = inhibition [3] -5.79% [at 38 µM] | activity, negative = inhibition [4] -12.2% [at 38 µM] | Potency [5] > 46 µM | Potency [6] > 46 µM | Potency [7] | Potency [8] | outcome [9] | Potency [18] | Potency [19] | Potency [17] | Potency [10] | outcome [11] | outcome [12] | outcome [13] | Potency [14]

O=C(O)/C=C\c1cnc[nH]1
inactive: activity change, negative = inhibition [1] 4.19% [at 38 µM] | Potency [2] | activity change, negative = inhibition [3] 9.72% [at 38 µM] | activity, negative = inhibition [4] 3.14% [at 38 µM] | Potency [5] > 46 µM | Potency [6] > 46 µM | Potency [7] | Potency [8] | outcome [9] | Potency [18] | outcome [16] | Potency [17] | Potency [10] | outcome [12] | outcome [13] | Potency [14]

NCC[C@H]1CCC[C@H](CCN)N1
inactive: activity change, negative = inhibition [1] 2.44% [at 38 µM] | Potency [2] | activity change, negative = inhibition [3] 2.27% [at 38 µM] | activity, negative = inhibition [4] -5.59% [at 38 µM] | Potency [5] > 46 µM | Potency [6] > 46 µM | Potency [7] | Potency [8] | outcome [9] | outcome [16] | Potency [10] | outcome [11] | outcome [12] | outcome [13] | Potency [14]

CN1C[C@@H](O)[C@@H](O)[C@@H](O)[C@@H]1CO
inactive: activity change, negative = inhibition [1] 0.324% [at 38 µM] | Potency [2] | activity change, negative = inhibition [3] 16.3% [at 38 µM] | activity, negative = inhibition [4] -5.85% [at 38 µM] | Potency [5] > 46 µM | Potency [6] > 46 µM | Potency [7] | Potency [8] | Potency [15] | Potency [19]
